# From PubChem BioAssay AID463075 (University of Pittsburgh Molecular Library Screening Center, 2010)
# The campaign covered roughly 220,000 compounds. About 150 (0.068%) were called active. The sample as a whole holds a higher share of actives than the screen did. Values without a mark were called inactive.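 Rule for the calls: active = activation, meaning protection from cell death, of at least 50% relative to plate controls; inactive = activation below 50%.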
# Test: rescue of FADD-deficient Jurkat cells from TNF-alpha death – single concentration, primary screen (AID 463075);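 note: necroptosis triggered by 40 ng/mL TNF-alpha added together with compound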
# Conditions: Jurkat FADD-/- TNF necroptosis rescue, ATP luminescence, 24 h; at 10 µM; stronger effect = higher value; 0 = TNF only, 100 = no-TNF cells
row,SMILES,activation (protection from cell death)
1,CCn1c(SCC(=O)Nc2sc(C)c(C)c2C#N)nnc1C1CC1,4.46%
2,COc1ccc(-n2c(SC)nc(O)cc2=O)cc1,0.231%
3,Nc1c(-c2cccc(Cl)c2)cnn1-c1cccc([N+](=O)[O-])c1,-1.25%
4,C=CCOc1c(CNn2cn[nH]c2=S)cccc1OC,-0.439%
5,CC(=O)Nc1ccn(Cc2c(F)cccc2Cl)n1,88% (active)
6,CCOC(=O)/C(=N\Nc1cc(Cl)ccc1Cl)N1CCN(C)CC1,7.63%
7,Cn1c(S(=O)(=O)O)nc2ccccc21,1.18%
8,O=C(c1ccc(S(=O)(=O)c2ccccc2)cc1)N1CCCCCC1,1.36%
9,O=C(N/N=C1\CCSC1)c1cc(Cl)ccc1O,-0.00524%
10,CCN(C(=O)COc1cccnc1[N+](=O)[O-])C1CCS(=O)(=O)C1 (stereo unspecified),0.598%
11,CCN=c1sc(C(=O)Nc2ccccc2)c(C)n1CC,1.57%
12,Cc1ccc(C(=O)/C=C/Nc2ccc(S(=O)(=O)Nc3onc(C)c3C)cc2)cc1,1.49%
13,COC(=O)C1CCN(CC(N)=O)CC1,1.78%
14,Cc1nc(N2CCOCC2)sc1C(=O)NN,0.605%
15,c1ccc(-c2csc(N3CCc4ccccc4C3)n2)cc1,-3.03%
16,Cc1nnc(NCCO)c2ccccc12,2%
17,COC(=O)c1ccc(NC(=O)CSc2nncc3ccc(OC)c(OC)c23)cc1,-0.335%
18,COc1cc(OC)cc(/C(N)=N/O)c1,4.62%
19,COc1ccc(-c2ccc(CCC(=O)O)n2-c2ccc(O)cc2)cc1,0.347%

row,SMILES,activation (protection from cell death)
1,Cc1nnsc1C(=O)N/N=C/c1ccccc1Cl,3.7%
2,Cc1ccc(C2NC(=S)NC3=C2N2CCC3CC2)cc1 (stereo unspecified),1.6%
3,OCC1(CCc2ccccc2)CCN(Cc2ccc3nsnc3c2)CC1,1.53%
4,COc1cc(OC)cc(-c2cc3nc(C4CCN(C(=O)OC(C)(C)C)CC4)cc(=O)n3[nH]2)c1,1.03%
5,COc1cccc(CC(=O)N2CCCC(CCC(=O)N3CCN(c4ccccn4)CC3)C2)c1 (stereo unspecified),2.68%
6,CCc1ccc(C2C(C#N)=C(N)N(N3CCOCC3)C3=C2C(=O)CC(C)(C)C3)s1 (stereo unspecified),0.137%
7,C/C(CCc1ccccc1)=N\NC(=O)c1ccc(CN2CCOCC2)cc1,0.488%
8,CN1C(C)(C)CC(NC(=O)CCC(=O)NC2CC(C)(C)N(C)C(C)(C)C2)CC1(C)C,0.679%
9,CCCCN(C)CCNC(=O)CSCc1ccc(C)cc1,1.41%
10,O=C(CSc1nnc(-c2ccncc2)o1)NCc1ccc(Cl)cc1,3.12%
11,Cc1nonc1C(=O)N/N=C/c1ccc(O)cc1,1.53%
12,CCOC(=O)C1=NN(c2ccc(Cl)cc2)/C(=C/C2=NCCc3cc(OC)c(OC)cc32)S1,-2.32%
13,COc1cc2nc(Cl)nc(NCCO)c2cc1OC,-0.0465%
14,CC1CCc2c(nc3ncnn3c2Nc2ccc(OC(F)(F)F)cc2)C1 (stereo unspecified),-5.14%
15,Cc1nn(CC(=O)Nc2ccc3c(c2)OCO3)c(C)c1[N+](=O)[O-],0.0311%
16,CN(C)CCCn1c(SCCN2C(=O)c3ccccc3C2=O)nc2ccccc2c1=O,0.858%
17,CC(C)Cc1ccc(C(C)C(=N)N)cc1 (stereo unspecified),0.316%
18,COc1ccc(OC)c(-c2c(=O)n(OCc3ccccc3Br)c3ccccc3[n+]2[O-])c1,0.8%
19,O=S(=O)([N-]c1nc2ccccc2nc1-[n+]1ccc(Cc2ccccc2)cc1)c1ccc(Br)s1,-3.84%

row,SMILES,activation (protection from cell death)
1,COc1ccccc1CNC(=O)CN1CCC(n2cnc3cc(F)ccc32)CC1,4.48%
2,CC(=O)Nc1nc2c(s1)C(=O)NCC(C)(C)C2,0.16%
3,CNC(=O)c1c(NC(NC(=O)c2ccco2)C(=O)c2ccc(Cl)cc2)sc2c1CCCC2 (stereo unspecified),0.421%
4,Cc1ccc(NC(=O)c2cccs2)cc1S(=O)(=O)N(C)C,1.75%
5,CC(C)(C)c1ccc(/C=C2\SC(=O)N=C2N)cc1,2.08%
6,Cc1nc2ccccc2nc(=O)c1NNc1ccc([N+](=O)[O-])cc1,3.59%
7,Cc1cccc(N2CCN(C(=O)/C=C/c3ccco3)CC2)c1C,-4.02%
8,O=C(Nn1cnc2ccccc2c1=O)c1ccc([N+](=O)[O-])cc1Cl,-1.3%
9,CN(C)/C=C/C(=O)c1cnc2sccn2c1=O,-0.24%
10,O=C1CC(c2ccccc2)C(=O)N1c1cccc(O)c1 (stereo unspecified),52% (active)
11,CCOC(=O)c1cc(Sc2ccccc2N)cc(C(=O)OCC)n1,0.0548%
12,Cc1cccc(N=Nc2c(O)[nH]c3ccc(F)cc23)c1,1.19%
13,Cc1n[nH]c(=O)nc1N/N=C/c1cccs1,-6.4%
14,COc1ccc(/C(=N\O)c2nccc3cc(OC)c(OC)cc23)cc1OC,0.543%
15,CCn1cc(C(=O)Nc2cc(C)ccc2C)c(=O)c2ccc(C)nc21,0.491%
16,Cc1ccc(S(=O)(=O)/N=C(/NC(=S)Nc2c(C)n(C)n(-c3ccccc3)c2=O)c2ccccc2)cc1,0.616%
17,FC(F)(F)c1cc(C(F)(F)F)c2ccc(N3CCN(c4ccccc4)CC3)nc2n1,-0.212%
18,COc1ccc(C(=O)NC2CCN(C(=S)Nc3ccccc3)CC2)cc1,0.717%
